Among the test systems are NCI-H23 lung; NCI-H226 lung; NCI-H322M lung; HOP-62 NSCLC; NCI-H460 lung; NCI-H522 lung; A549/ATCC NSCLC; 786-0 renal; COLO 205 colon; DU-145 prostate; K-562 leukemia; MALME-3M melanoma; MDA-MB-231 breast; RXF 393 renal; SF-268 CNS; SF-295 CNS; SF-539 CNS; UACC-257 melanoma; M14 melanoma; HCT-15 colon.
What all share (test): NCI-60 one-dose screen, 48 h (100 = growth as untreated, 0 = no growth, -100 = all killed)
Common to all, as to conditions: 10 µM

Compounds without any hit were thinned out: in the full panel of roughly 83,000, 20% have a hit.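 Compound tested at a single concentration for 48 hours in 96-well plates; a percent growth value below 10 was scored as active.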 Values without a mark were called inactive. The source made the active and inactive calls.

As to `COc1cc(-c2cc(-c3cc4c([nH]c5ccccc54)c(-c4cc(OC)c(OC)c(OC)c4)n3)cc(-c3ccccc3)n2)cc(OC)c1OC`, the growth in the test on NCI-H23 lung was 69.1%; in the test on NCI-H226 lung it was 77%; in the test with NCI-H322M lung, 95%; with HOP-62 NSCLC it was 78%; with NCI-H460 lung it was 64.8%; with NCI-H522 lung it was 43.4%. Moreover, the growth is 42.8% in the test with A549/ATCC NSCLC; 79.6% with 786-0 renal; 84.8% with COLO 205 colon; 97.5% in the test on DU-145 prostate; 16.7% in the test with K-562 leukemia; 58.3% in the test on MALME-3M melanoma. Moreover, the growth in the test with MDA-MB-231 breast is 45.6%; in the test on RXF 393 renal, 72.6%; in the test with SF-268 CNS it was 78.7%; in the test on SF-295 CNS, 26.8%; in the test with SF-539 CNS, 66%; with UACC-257 melanoma, 89%. In addition, the growth was 50.9% with M14 melanoma and 51.6% in the test on HCT-15 colon.
For the compound `COc1cc(-c2cc(/C=C/C(=O)c3ccc(F)c(F)c3)[nH]n2)cc(OC)c1OC`, the growth is 55.9% in the test on NCI-H23 lung; 65.6% with NCI-H226 lung; 74.1% in the test with NCI-H322M lung; 78.7% in the test on HOP-62 NSCLC; 58.1% in the test with NCI-H460 lung; 47.4% in the test on NCI-H522 lung. Further, the growth with A549/ATCC NSCLC was 36.4%; in the test with 786-0 renal, 80.5%; with COLO 205 colon it was 61.4%; in the test with DU-145 prostate it was 72.9%; in the test on K-562 leukemia it was 29.8%; with MALME-3M melanoma, 72.5%. Besides, the growth in the test on MDA-MB-231 breast was 49.7%; in the test with RXF 393 renal, 76.9%; with SF-268 CNS, 61.7%; with SF-295 CNS, 10.4%; in the test with SF-539 CNS, 65.6%; in the test on UACC-257 melanoma, 80.8%. Moreover, the values for the growth in the test with M14 melanoma and in the test on HCT-15 colon were 67.9% and 46.6%, respectively.
Regarding `Cc1ccc(NC(=O)NC2CCCCC2)cc1`, the growth was 108% in the test with NCI-H23 lung; 95.5% with NCI-H226 lung; 92.2% in the test with NCI-H322M lung; 96.1% with HOP-62 NSCLC; 102% in the test with NCI-H460 lung; 82.8% in the test on NCI-H522 lung. Also, the growth was 91.5% in the test on A549/ATCC NSCLC; 98.6% with 786-0 renal; 105% in the test on COLO 205 colon; 114% with DU-145 prostate; 98% in the test on K-562 leukemia; 108% in the test with MALME-3M melanoma. The growth in the test on MDA-MB-231 breast was 115%; in the test with RXF 393 renal, 102%; in the test with SF-268 CNS, 108%; in the test with SF-295 CNS, 105%; in the test with SF-539 CNS, 102%; with UACC-257 melanoma, 80.6%. Further, the results for the growth in the test with M14 melanoma and in the test with HCT-15 colon were 107% and 96.3%, respectively.
On to `CC(=O)N1C/C(=C/c2ccc(Cl)cc2)C(=O)/C(=C/c2ccc(Cl)cc2)C1`, for which the growth in the test with NCI-H23 lung was -28% (active); in the test on NCI-H226 lung, -39.5% (active); in the test on NCI-H322M lung, -9.19% (active); in the test on HOP-62 NSCLC, -29.7% (active); in the test with NCI-H460 lung, -14.1% (active); with NCI-H522 lung, -66.4% (active). Further, the growth with A549/ATCC NSCLC was -24.6% (active); with 786-0 renal it was -59.3% (active); with COLO 205 colon it was -48.8% (active); in the test on DU-145 prostate, -30.5% (active); in the test with K-562 leukemia it was 2.09% (active); in the test on MALME-3M melanoma it was -56.4% (active). The growth in the test on MDA-MB-231 breast was -23.6% (active); in the test with RXF 393 renal, -92.8% (active); in the test on SF-268 CNS it was -26.8% (active); in the test on SF-295 CNS it was -30.1% (active); with SF-539 CNS, -39.4% (active); in the test on UACC-257 melanoma, -32.2% (active). The growth with M14 melanoma is -51.1% (active); in the test on HCT-15 colon, -5.84% (active).
As to `COc1cc(Cl)cc(-c2nn(-c3cccc(NC(=O)c4ccc(N5CCOCC5)c(C(F)(F)F)c4)c3)cc2-c2ccncc2)c1`, the growth with NCI-H23 lung is 79%; in the test with NCI-H226 lung, 64.2%; in the test on NCI-H322M lung it was 89.6%; with HOP-62 NSCLC it was 52.2%; with NCI-H460 lung, 29.3%; in the test with NCI-H522 lung, 52.7%. The growth in the test on A549/ATCC NSCLC was 45.5%; with 786-0 renal, 43.1%; in the test with COLO 205 colon it was 52.7%; in the test on DU-145 prostate it was 93.3%; with K-562 leukemia, 4.03% (active); in the test with MALME-3M melanoma, 57.9%. The growth with MDA-MB-231 breast is 11.4%; in the test on RXF 393 renal, 12.4%; in the test on SF-268 CNS, 67.3%; in the test with SF-295 CNS, 2.6% (active); in the test with SF-539 CNS, 52.1%; in the test on UACC-257 melanoma, 63.6%. The growth with M14 melanoma is 56.7%; in the test on HCT-15 colon it was 17.3%.
Take `N#Cc1ncc(Br)c(NC2CCCCCC2)n1`: the growth was 103% in the test on NCI-H23 lung; 97.1% in the test on NCI-H226 lung; 105% with NCI-H322M lung; 106% with HOP-62 NSCLC; 116% in the test on NCI-H460 lung; 110% in the test with NCI-H522 lung. Further, the growth was 89% in the test with A549/ATCC NSCLC; 104% in the test with 786-0 renal; 113% in the test with COLO 205 colon; 103% in the test on DU-145 prostate; 97.1% with K-562 leukemia; 145% with MALME-3M melanoma. Also, the growth with MDA-MB-231 breast was 98%; in the test on RXF 393 renal, 95.2%; in the test on SF-268 CNS, 111%; in the test with SF-295 CNS, 93.4%; in the test with SF-539 CNS it was 99.5%; with UACC-257 melanoma, 95%. Also, the growth was 114% in the test with M14 melanoma and 92.3% in the test on HCT-15 colon.
Consider `CCCCCCN(CCCCCC)CC(O)c1ccc2c3c(cccc13)CC2` (stereo not given), for which the growth with NCI-H23 lung was 30.5%; in the test on NCI-H226 lung, 69.9%; with NCI-H322M lung, 65.9%; with HOP-62 NSCLC, 85.2%; in the test with NCI-H460 lung, 42.6%; in the test with NCI-H522 lung, 30.1%. The growth with A549/ATCC NSCLC is 64.1%; in the test with 786-0 renal it was 43.1%; with COLO 205 colon, 64.1%; in the test with DU-145 prostate, 76.4%; in the test with K-562 leukemia it was 46.2%; with MALME-3M melanoma, 71.7%. The growth in the test on MDA-MB-231 breast was 72.9%; in the test with RXF 393 renal, 67.2%; with SF-268 CNS, 76.4%; in the test with SF-295 CNS, 49.4%; in the test on SF-539 CNS, 70%; with UACC-257 melanoma it was 67.9%. The growth with M14 melanoma is 28.2%; in the test on HCT-15 colon it was 44.2%.
Turning to `Cc1ccc(CC#N)cc1C`, the growth is 110% in the test on NCI-H23 lung; 96.1% in the test on NCI-H226 lung; 101% in the test on NCI-H322M lung; 101% with HOP-62 NSCLC; 99.1% with NCI-H460 lung; 98% with NCI-H522 lung. Also, the growth in the test on A549/ATCC NSCLC was 109%; with 786-0 renal, 103%; with COLO 205 colon it was 111%; in the test with DU-145 prostate, 85.4%; with K-562 leukemia it was 73.8%; in the test with MALME-3M melanoma it was 121%. The growth with MDA-MB-231 breast was 97.2%; in the test with RXF 393 renal, 83.2%; with SF-268 CNS it was 86.2%; in the test with SF-295 CNS it was 93%; in the test with SF-539 CNS it was 87.5%; with UACC-257 melanoma, 127%. Moreover, the growth with M14 melanoma was 96.9%; in the test on HCT-15 colon, 95.4%.

The values above are taken from PubChem BioAssay (NCI).
